Data as given in the supplement of paper PMC10849652.
Of roughly 8,800 targets only a part is listed; those with a hit were picked by preference. About 0.5% of all pairs of compound and target were hits.

Each target was assayed with O=C(CCCCCCC(=O)Nc1ccccc1)NO [vorinostat] (assay: log2 fold change, soluble protein after heating vs DMSO (PISA); higher = thermal stabilisation; K562 lysate, 10 uM; active = over 0.2 and 3.5 SD of the protein, either way, in both replicates (recomputed)).
Outline: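 Quantification was by TMTpro 16plex LC-MS/MS with equalised channel sums, applied to the supernatant after 21,000xg for 90 min. Samples were crude K562 extract at 1 mg/mL protein in PBS pH 7.4 with 1 mM MgCl2, treated with 10 μM compound for 30 min, heated for 3 min across 48°C-58°C, pooled and brought to 0.5% NP-40 at 4°C. Values are log-two fold changes in thermal stability relative to solvent controls, from duplicates.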

UniProt O43913, sequence (O43913 whole entry, looked up): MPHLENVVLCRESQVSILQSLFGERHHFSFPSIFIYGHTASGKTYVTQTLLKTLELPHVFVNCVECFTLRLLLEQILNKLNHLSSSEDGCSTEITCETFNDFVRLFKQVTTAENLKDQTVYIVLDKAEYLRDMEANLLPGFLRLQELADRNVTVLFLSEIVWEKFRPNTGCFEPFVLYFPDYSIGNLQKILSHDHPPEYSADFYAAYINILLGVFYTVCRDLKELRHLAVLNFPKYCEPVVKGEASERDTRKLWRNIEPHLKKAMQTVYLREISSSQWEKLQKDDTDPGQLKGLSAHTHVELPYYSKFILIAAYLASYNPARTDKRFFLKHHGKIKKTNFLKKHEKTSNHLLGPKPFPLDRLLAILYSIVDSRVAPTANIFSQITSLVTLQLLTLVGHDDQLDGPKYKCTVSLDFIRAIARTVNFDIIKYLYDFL
UniProt Q9ULX3, sequence (Q9ULX3 whole entry, looked up): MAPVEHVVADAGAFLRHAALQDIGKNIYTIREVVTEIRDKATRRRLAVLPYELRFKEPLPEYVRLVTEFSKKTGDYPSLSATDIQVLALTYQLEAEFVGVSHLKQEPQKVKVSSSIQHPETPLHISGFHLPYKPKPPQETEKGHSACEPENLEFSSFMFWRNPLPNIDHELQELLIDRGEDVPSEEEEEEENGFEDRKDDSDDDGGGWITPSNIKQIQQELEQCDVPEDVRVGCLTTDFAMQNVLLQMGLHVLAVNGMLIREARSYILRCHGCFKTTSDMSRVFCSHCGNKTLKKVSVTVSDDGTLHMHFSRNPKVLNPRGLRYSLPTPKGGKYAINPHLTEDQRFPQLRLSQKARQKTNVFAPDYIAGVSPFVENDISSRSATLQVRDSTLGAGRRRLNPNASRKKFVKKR
UniProt O94832, sequence (O94832 whole entry, looked up): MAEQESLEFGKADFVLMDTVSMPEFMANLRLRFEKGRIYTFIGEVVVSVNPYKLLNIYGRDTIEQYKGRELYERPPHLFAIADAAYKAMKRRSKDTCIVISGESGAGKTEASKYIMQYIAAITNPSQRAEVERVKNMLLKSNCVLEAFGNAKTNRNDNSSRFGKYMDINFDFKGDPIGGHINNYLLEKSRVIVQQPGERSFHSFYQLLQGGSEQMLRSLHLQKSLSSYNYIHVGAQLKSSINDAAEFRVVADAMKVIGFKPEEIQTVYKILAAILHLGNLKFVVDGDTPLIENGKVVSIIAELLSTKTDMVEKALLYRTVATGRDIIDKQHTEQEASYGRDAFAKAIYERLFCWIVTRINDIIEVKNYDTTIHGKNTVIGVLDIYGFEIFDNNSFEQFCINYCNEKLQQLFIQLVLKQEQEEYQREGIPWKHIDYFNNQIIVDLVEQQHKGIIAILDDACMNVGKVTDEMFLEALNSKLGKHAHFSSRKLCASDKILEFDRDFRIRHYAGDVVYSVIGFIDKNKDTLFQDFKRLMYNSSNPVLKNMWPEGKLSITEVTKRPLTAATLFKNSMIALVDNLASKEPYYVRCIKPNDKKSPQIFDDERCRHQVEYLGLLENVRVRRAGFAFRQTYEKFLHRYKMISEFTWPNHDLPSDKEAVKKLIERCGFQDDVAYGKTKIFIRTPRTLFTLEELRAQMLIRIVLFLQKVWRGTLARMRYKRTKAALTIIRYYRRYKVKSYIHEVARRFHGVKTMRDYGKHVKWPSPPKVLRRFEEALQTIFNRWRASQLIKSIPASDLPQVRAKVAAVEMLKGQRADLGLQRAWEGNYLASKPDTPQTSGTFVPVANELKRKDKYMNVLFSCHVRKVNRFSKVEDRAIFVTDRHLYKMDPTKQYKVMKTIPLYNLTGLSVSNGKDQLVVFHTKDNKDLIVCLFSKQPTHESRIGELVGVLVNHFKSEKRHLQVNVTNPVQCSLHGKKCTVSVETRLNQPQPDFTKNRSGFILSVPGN
UniProt Q15653, sequence (Q15653 whole entry, looked up): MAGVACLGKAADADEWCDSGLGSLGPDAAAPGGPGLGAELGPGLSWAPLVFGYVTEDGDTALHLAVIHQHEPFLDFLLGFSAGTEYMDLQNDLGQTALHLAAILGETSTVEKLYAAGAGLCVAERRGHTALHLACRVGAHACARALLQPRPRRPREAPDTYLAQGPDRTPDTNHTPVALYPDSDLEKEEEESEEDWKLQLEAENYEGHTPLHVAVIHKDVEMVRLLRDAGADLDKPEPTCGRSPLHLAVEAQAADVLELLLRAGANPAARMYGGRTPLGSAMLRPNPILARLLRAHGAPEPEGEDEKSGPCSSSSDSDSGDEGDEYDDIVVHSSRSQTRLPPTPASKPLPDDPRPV
UniProt O94916, sequence (O94916 whole entry, looked up): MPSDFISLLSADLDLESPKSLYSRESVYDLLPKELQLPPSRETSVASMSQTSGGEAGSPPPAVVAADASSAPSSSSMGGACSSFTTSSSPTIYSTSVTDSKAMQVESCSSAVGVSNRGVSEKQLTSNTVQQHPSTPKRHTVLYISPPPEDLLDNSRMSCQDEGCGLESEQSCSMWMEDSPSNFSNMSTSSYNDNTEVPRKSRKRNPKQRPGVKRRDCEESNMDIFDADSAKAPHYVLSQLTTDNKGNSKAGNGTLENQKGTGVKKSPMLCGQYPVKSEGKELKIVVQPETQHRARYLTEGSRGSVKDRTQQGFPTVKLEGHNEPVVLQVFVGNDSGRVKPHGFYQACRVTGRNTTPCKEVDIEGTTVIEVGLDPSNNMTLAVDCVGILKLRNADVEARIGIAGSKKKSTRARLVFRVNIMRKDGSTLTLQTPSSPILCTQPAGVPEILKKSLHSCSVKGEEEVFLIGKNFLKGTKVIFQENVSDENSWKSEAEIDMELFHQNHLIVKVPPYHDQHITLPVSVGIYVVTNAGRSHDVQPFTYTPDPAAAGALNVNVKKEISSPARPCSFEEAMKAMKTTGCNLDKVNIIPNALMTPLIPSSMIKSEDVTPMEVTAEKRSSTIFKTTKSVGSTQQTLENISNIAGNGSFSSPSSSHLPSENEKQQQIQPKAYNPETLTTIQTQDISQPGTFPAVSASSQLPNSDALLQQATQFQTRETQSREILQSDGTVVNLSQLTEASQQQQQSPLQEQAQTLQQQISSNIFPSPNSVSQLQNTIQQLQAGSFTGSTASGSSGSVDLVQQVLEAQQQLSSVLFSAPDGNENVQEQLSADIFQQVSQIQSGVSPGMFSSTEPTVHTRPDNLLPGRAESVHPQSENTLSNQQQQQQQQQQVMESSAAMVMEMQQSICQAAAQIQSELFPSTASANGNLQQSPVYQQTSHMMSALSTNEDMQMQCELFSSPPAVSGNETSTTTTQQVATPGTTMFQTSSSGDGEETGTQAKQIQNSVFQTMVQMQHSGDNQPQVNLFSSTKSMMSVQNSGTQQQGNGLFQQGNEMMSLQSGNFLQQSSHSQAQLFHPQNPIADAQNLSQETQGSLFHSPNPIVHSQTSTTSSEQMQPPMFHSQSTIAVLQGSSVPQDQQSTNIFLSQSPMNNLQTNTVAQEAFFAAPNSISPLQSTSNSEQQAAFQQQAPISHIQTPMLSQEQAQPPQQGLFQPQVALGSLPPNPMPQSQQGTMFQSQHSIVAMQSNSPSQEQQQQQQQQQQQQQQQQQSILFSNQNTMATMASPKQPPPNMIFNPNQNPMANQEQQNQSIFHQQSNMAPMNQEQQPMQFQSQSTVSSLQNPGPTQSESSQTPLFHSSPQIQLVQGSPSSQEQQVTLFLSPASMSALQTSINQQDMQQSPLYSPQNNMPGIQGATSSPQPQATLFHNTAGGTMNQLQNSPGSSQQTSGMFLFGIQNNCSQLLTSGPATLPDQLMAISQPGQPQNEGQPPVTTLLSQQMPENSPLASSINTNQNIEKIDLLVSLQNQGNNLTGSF
UniProt Q13153, sequence (Q13153 whole entry, looked up): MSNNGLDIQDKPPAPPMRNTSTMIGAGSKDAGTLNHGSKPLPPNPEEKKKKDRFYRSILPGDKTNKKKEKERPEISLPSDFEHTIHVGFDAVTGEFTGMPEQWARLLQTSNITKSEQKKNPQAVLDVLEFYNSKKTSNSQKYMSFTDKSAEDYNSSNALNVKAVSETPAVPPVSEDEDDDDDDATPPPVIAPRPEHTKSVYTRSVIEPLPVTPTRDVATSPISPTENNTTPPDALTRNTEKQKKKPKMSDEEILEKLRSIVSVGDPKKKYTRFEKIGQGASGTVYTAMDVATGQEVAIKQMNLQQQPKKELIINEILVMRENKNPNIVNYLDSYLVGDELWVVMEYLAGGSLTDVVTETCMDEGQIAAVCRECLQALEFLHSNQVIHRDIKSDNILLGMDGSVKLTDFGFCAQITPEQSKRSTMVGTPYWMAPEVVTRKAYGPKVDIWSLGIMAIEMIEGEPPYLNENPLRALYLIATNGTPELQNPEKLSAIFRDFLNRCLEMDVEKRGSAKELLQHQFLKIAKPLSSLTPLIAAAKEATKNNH
UniProt Q08J23, sequence (Q08J23 whole entry, looked up): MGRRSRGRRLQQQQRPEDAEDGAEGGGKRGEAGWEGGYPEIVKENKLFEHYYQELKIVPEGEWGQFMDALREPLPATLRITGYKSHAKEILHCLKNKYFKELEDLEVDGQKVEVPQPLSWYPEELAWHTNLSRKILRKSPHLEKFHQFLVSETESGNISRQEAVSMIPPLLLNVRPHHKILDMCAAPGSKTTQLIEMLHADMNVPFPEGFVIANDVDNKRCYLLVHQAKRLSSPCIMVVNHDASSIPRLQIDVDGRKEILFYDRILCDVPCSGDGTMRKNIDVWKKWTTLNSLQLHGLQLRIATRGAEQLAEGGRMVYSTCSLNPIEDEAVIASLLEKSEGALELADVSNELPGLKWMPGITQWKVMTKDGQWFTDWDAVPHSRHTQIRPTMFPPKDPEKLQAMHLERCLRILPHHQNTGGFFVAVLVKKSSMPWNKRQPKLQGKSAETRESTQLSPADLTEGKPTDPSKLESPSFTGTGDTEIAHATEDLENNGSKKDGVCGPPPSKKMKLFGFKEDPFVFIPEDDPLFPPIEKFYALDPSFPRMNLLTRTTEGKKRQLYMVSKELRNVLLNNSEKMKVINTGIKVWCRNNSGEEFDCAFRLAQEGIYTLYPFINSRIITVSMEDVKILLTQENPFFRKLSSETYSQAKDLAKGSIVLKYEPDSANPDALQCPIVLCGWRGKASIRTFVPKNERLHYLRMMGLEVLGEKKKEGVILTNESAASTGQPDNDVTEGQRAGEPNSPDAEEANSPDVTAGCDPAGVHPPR

log2 fold change, active:
MVB12A (UniProt Q96EY5) -0.812
MYO1D (UniProt O94832) -0.418
NSUN2 (UniProt Q08J23) -0.42
MSH2 (UniProt P43246) -0.287
NF1 (UniProt P21359) -0.634
OARD1 (UniProt Q9Y530) -0.456
NCAPH2 (UniProt Q6IBW4) -0.277
NCAPG2 (UniProt Q86XI2) -0.598
ORC5 (UniProt O43913) -0.377
OCRL (UniProt Q01968) -0.43

log2 fold change, inactive:
MRPL53 (UniProt Q96EL3) -0.119
PAK1 (UniProt Q13153) 0.13
MYO9A isoform 4 (UniProt B2RTY4) 0.084
MRPS31 (UniProt Q92665) 0.021
MT-ATP8 (UniProt P03928) 0.155
NOB1 (UniProt Q9ULX3) -0.128
NDUFAF5 (UniProt Q5TEU4) 0.065
OSGEP (UniProt Q9NPF4) -0.038
OGFOD2 (UniProt Q6N063) -0.075
MRPL58 (UniProt Q14197) -0.053
NUCB2 (UniProt P80303) 0.133
NFKBIB (UniProt Q15653) -0.204
MYO10 (UniProt Q9HD67) -0.038
NFAT5 isoform 5 (UniProt O94916) -0.026
